# Screening results as filed in PubChem BioAssay.
# RGS8-Gao reg = human RGS8-Galphao interaction regulation | P09471 | multiplexed bead flow cytometry, RGS8-Galphao binding; actives lie on both sides | response (percent of control binding), % at 10 µM | 220,000 compounds, 0.34% hits | AID 1423; in the data active = response below about 60% or above about 140%; inactive = in between;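 note: Galphao activated as the GDP aluminium fluoride complex binding bead-coupled RGS8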
# Target sequence (P09471 whole entry, looked up): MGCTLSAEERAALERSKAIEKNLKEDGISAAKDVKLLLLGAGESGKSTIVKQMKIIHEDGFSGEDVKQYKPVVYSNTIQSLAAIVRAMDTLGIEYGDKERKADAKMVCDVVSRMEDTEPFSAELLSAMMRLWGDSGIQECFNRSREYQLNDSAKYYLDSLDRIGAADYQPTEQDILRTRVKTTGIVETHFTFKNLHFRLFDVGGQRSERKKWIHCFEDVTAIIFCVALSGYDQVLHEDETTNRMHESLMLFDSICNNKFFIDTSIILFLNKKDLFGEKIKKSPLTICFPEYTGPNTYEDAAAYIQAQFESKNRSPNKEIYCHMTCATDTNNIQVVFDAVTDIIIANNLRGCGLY
# RGS7-Gao = regulators of human RGS7-Galphao interaction; binding response (% of control), % at 10 µM; 220,000 compounds, 0.35% hits; Multiplexed bead flow cytometry, RGS7-Galphao binding; actives lie on both sides; in the data active = binding response below about 49% or above about 150%; inconclusive = no clear call, values can overlap the other calls; inactive = in between;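 note: fluorescent Galphao held in activated GDP-AlF4 state binding bead-coupled RGS7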
# Avidin bead fluor = avidin bead compound fluorescence profile; fluorescence (KMESF) at 10 µM; Avidin beads, compound fluorescence 488/530 nm, flow cytometry; hits give high values; AID 1775; 220,000 compounds, 0.38% hits; in the data active = fluorescence above about 47
# RGS16-Gao HTS = RGS16-Galphao interaction regulator (human). O15492+P09471. binding response (% of control), % at 10 µM. bead-based flow cytometry RGS16-Galphao binding, fluorescence; actives lie on both sides. 220,000 compounds, 0.38% hits;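 note: Galphao activated by GDP with aluminum fluoride before binding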
# GSH fluor = compound fluoresces at 488/530 nm on GSH beads; GSH beads flow cytometry, compound fluorescence 488/530 nm; hits give high values; fluorescence (KMESF) at 10 µM; 190,000 compounds, 0.25% hits; AID 1776; in the data active = fluorescence above about 89;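 note: glutathione beads carrying GST-tagged Bcl family fusion proteins plus one bare bead set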
# RGS4-Gao reg = human RGS4-Galphao interaction regulation; binding response (% of control), % at 10 µM; Multiplexed bead flow cytometry, RGS4-Galphao binding; actives lie on both sides; 220,000 compounds, 0.33% hits; AID 1415; P09471; in the data active = binding response below about 49% or above about 150%; inactive = in between;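 note: fluorescent Galphao activated with aluminum fluoride binding bead-coupled RGS4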
# RGS4-Gao HTS = RGS4-Galphao interaction regulator (human); shares compounds with RGS16-Gao HTS; multiplexed bead flow cytometry, RGS–Galpha-o binding; RGS4–Galpha-o binding response, % at 10 µM; 1,600 compounds, 99% hits; AID 1504;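 note: fluorescently labeled Galpha-o bound to GDP with aluminium fluoride binding biotinylated RGS beads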
# Target sequence (P09471 whole entry, looked up): as above
# Target sequence (P49798 whole entry, looked up): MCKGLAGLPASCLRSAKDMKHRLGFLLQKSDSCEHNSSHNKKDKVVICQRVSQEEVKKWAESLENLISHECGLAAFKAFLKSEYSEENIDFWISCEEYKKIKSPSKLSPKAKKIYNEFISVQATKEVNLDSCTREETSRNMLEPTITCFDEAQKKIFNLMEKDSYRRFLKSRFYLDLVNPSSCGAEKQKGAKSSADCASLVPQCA
# Biotin-avidin = interferes with biotinylated probe binding to avidin beads; AID 1783; 1,700 tested, under 10 active; streptavidin beads, fluorescein-biotin binding, flow cytometry; shares compounds with RGS16-Gao HTS; inhibition, % at 10 µM;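 active = inhibition above 50%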;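 note: median green fluorescence of gated singlet beads compared with DMSO control wells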
# RGS8-Gao single = confirmation of regulators of human RGS8-Galphao interaction; binding response (% of control), % at 10 µM; AID 1836; 1,700 compounds, 3% hits; bead-based flow cytometry RGS8-Galphao binding, fluorescence; actives lie on both sides; shares compounds with RGS16-Gao HTS; in the data active = binding response below about 72% or above about 130%; inactive = in between;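 note: Galphao activated as GDP AlF4 complex before binding bead RGS8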
# RGS7-Gao confirm = confirmation of regulators of human RGS7-Galphao interaction. shares compounds with RGS16-Gao HTS. bead-based flow cytometry RGS7-Galphao binding; actives lie on both sides. response (percent of control binding), % at 10 µM. 1,700 compounds, 7.8% hits. AID 1837; in the data active = response below about 75% or above about 130%; inactive = in between;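 note: fluorescent Galphao activated with GDP and aluminum fluoride binding bead-coupled RGS7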
# RGS16-Gao single = confirmation of regulators of human RGS16-Galphao interaction. shares compounds with RGS16-Gao HTS. bead-based flow cytometry, RGS16-Galphao binding; actives lie on both sides. response (% of control binding), % at 10 µM. AID 1838. 1,700 compounds, 4% hits; in the data active = response below about 74% or above about 130%; inactive = in between;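 note: Galphao activated as the GDP aluminium fluoride complex binding bead-coupled RGS16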
# RGS4-Gao single = confirmation of regulators of human RGS4-Galphao interaction. shares compounds with RGS16-Gao HTS. RGS4-Galphao binding, multiplexed bead flow cytometry; actives lie on both sides. binding response (% of control), % at 10 µM. 1,700 compounds, 4% hits. AID 1840; in the data active = binding response below about 74% or above about 130%; inactive = in between
# RGS19-Gao single = RGS19-Galphao interaction regulation, single point confirmation; AID 1841; response (percent of control binding), % at 10 µM; 1,700 compounds, 5% hits; bead-based flow cytometry RGS19-Galphao binding; actives lie on both sides; shares compounds with RGS16-Gao HTS; in the data active = response below about 50% or above about 160%; inactive = in between
# Numbers stand for hits; 0 = inactive; ? = inconclusive; - = no result given; [ ] = dose if it differs, or a comment. Sampled rows, rich in hits. Any-hit rate of the full collection: about 1.2%. Unless noted, the rule behind the calls is not given here.
SMILES,RGS8-Gao reg,RGS7-Gao,Avidin bead fluor,RGS16-Gao HTS,GSH fluor,RGS4-Gao reg,RGS4-Gao HTS,Biotin-avidin,RGS8-Gao single,RGS7-Gao confirm,RGS16-Gao single,RGS4-Gao single,RGS19-Gao single
COCCN(C(=S)Nc1ccc(C)cc1C)C(C)c1ccco1 (configuration not stated),164.3[activator],0,0,0,0,160.2[activator],-,0,0,0,0,0,0
Nc1nc(-c2c(Cl)cccc2Cl)no1,0,?,0,0,-,0,-,-,-,-,-,-,-
CNC(=O)CN(C)S(=O)(=O)c1ccc(OC)c(Cl)c1,16,19,0,17,0,25,-,0,0,0,0,0,0
O=S(=O)(c1ccccc1)c1cnc(-c2ccccc2)nc1N1CCCCC1,0,?,0,0,0,0,-,-,-,-,-,-,-
COCc1cc(C)nc(OCC(=O)N/N=C/c2ccc(O)cc2O)c1C#N,55.3,0,0,0,0,0,55.1,0,0,0,0,0,0
CN(CC(=O)N1CCN(c2cccc(Cl)c2)CC1)S(=O)(=O)c1cccs1,0,0,-,178[activator],0,177[activator],-,0,0,0,0,0,0
CC(=O)Nc1ccc(S(=O)(=O)NNC(=O)c2ccc(S(=O)(=O)N3CCCCC3)cc2)cc1,0,0,0,20,0,0,98,0,0,0,0,0,0
CC(=O)c1ccc(NC(=O)C(C)N2CCN(C/C=C/c3ccccc3)CC2)cc1 (configuration not stated),0,150.8[activator],0,0,246,161.7[activator],-,0,0,0,0,0,0
Cc1ccc(C(C)NC(=O)C2CCCO2)cc1C (configuration not stated),-,-,-,-,0,-,-,0,0,0,0,0,0
O=C(CN1C(=O)NC2(CCCC2)C1=O)NCCC1=CCCCC1,31,29,0,0,0,37,-,0,0,0,0,0,0
O=C1C(Cl)=C(N2CCCCC2)C(=O)C(Cl)=C1c1cnc(N2CCCCC2)s1,49.8,42.8,0,0,0,0,69.1,0,36.8,15.7,26.8,59.4,-8.5
COc1ccc(NC(=S)NCCc2ccccc2)c(OC)c1,0,0,0,0,0,0,-,-,-,-,-,-,-
Cc1ccc2nc(-c3cccnc3)c(NC3CCCCC3)n2c1,0,0,0,203[activator],0,0,114,0,0,0,0,0,0
CCCCCCCCNC(=S)NCCN1CCCCC1,0,0,0,0,0,0,-,-,-,-,-,-,-
COc1ccc(CC2CCOC2=O)cc1 (configuration not stated),0,0,0,-31,0,0,94,0,0,0,0,0,0
CC(C)[C@H](NC(N)=O)C(=O)Nc1cccc(S(=O)(=O)N2CCOCC2)c1,0,0,0,0,0,0,-,-,-,-,-,-,-
CCCc1nc2oc3c(NCCOCCO)ncnc3c2c2c1COC(C)(C)C2,0,173.3[activator],0,0,0,164.9[activator],-,0,0,0,0,0,0
CCC(CC(C)(C)O)C(=O)NNC(=S)Nc1ccccc1 (configuration not stated),0,0,0,0,0,0,-,-,-,-,-,-,-
CCOc1ccc(-c2nnc(-c3ccccc3)o2)cc1,0,0,0,0,0,0,-,-,-,-,-,-,-
Cn1c(N2CCCC2)nc2c1c(=O)n(Cc1ccc(Cl)cc1)c(=O)n2C,-,-,-,-,0,-,-,0,0,0,0,0,0
COc1ccc(NC(=O)/C(C#N)=C\c2ccc(N3CCOCC3)o2)cc1,0,0,0,0,0,0,-,-,-,-,-,-,-
Cc1ccc(C(NC(=O)NC(C)c2ccccc2)C(Cl)(Cl)Cl)cc1F (configuration not stated),0,0,0,0,0,0,-,-,-,-,-,-,-
O=C(O)CCC(=O)N1CCC(n2nnc3cc(C(F)(F)F)ccc32)CC1,0,?,0,0,-,0,-,-,-,-,-,-,-
COc1ccc(CNCc2cccc(Oc3ccccc3)c2)cc1,0,0,0,0,0,0,-,-,-,-,-,-,-
N/C(=N\OC(=O)c1ccco1)c1ccc(Cl)cc1,0,164[activator],63,0,0,0,109,0,0,0,0,0,0
SMILES,RGS8-Gao reg,RGS7-Gao,Avidin bead fluor,RGS16-Gao HTS,GSH fluor,RGS4-Gao reg,RGS4-Gao HTS,Biotin-avidin,RGS8-Gao single,RGS7-Gao confirm,RGS16-Gao single,RGS4-Gao single,RGS19-Gao single
COc1ccc(-c2cn3c(C)c(C(=O)Nc4cccc(C)n4)sc3n2)cc1,0,181[activator],198,0,0,0,110,0,0,0,0,0,0
COc1ccc(-c2nc(C)sc2C)cc1,142[activator],0,0,0,0,0,115,0,0,0,0,0,0
OC12CCCCC1C(c1ccc3c(c1)OCO3)N(Cc1ccc(F)cc1)CC2 (configuration not stated),0,0,0,0,0,0,-,-,-,-,-,-,-
CN(C)c1ncc(C2=C(Cl)C(=O)C(N3CCCC3)=C(Cl)C2=O)s1,46.9,41.1,0,0,0,0,67.0,0,41.3,22.4,35.2,71.9,-9.7
Nc1ccc(-c2nc3ccc(N)cc3o2)cc1,47,1.9,0,0,0,0,50,0,0,0,0,0,0
COc1cccc(/C=N/NC(=O)CNC(=O)c2ccc(S(=O)(=O)N3CCCC3)cc2)c1OC,0,0,0,0,0,0,-,-,-,-,-,-,-
O=C(COC(=O)c1sc2ccccc2c1Cl)NCC1CCCCC1,0,0,0,0,0,0,-,-,-,-,-,-,-
CCC(=O)N1CCN(c2ccc(Cl)cc2NC(=O)c2ccc3c(c2)OCCO3)CC1,6.1,2.0,0,-0.4,0,0.4,-,0,0,0,0,0,0
O=C(CCCCn1c(=O)c2ccccc2n(Cc2ccc(F)cc2)c1=O)NCc1ccco1,0,0,0,0,0,0,-,-,-,-,-,-,-
O=c1c2c3c(sc2nc2n1CCCCC2)C(O)CCC3 (configuration not stated),0,0,0,0,0,0,-,-,-,-,-,-,-
O=C(NCc1ccccc1)c1cnsn1,13,9.6,0,6.7,0,24,-,0,0,0,0,0,0
